# PubChem BioAssay (NCI)
# Compounds without any hit were thinned out: in the full panel of roughly 83,000, 20% have a hit.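 Treatment: one concentration, 48 hours, 96-well format. Scoring: percent growth, with anything below 10 considered active.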 Activity calls are given as the source filed them.
# Tested on: SR leukemia
# Assay: NCI-60 one-dose screen, 48 h (100 = growth as untreated, 0 = no growth, -100 = all killed)
# Details: 10 µM
# Procedure: Growth inhibition of the SR human tumor cell line is measured as a screen for anti-cancer activity. Cells are grown in 96 well plates and exposed to the test compound for 48 hours. Compounds are tested at a single concentration, which is 10^-5 M for most compounds. The reported endpoint is percent growth (GI% or GIPRCNT), where numbers from 0 - 100% represent growth inhibition, and numbers from -100% - 0 represent cell death. For example, a value of 40 represents 60% growth inhibition. A value of 0 means no net growth occurred over the course of the experiment. A value of -40 indicates 40% of cells at the beginning of the experiment died by the end of the experiment. A value of -100 means all cells are dead at the end of the experiment.
# NCI-60 Human Tumor Cell Lines Screen was performed using the standard one-dose NCI protocol, which is described in more detail at https://dtp.cancer.gov/discovery_development/nci-60/default.htm.
# Compounds with GIPRCNT values below 10 were considered active. Activity score was based on GIPRCNT using the following formula: […]
# Score is 0 for GIPRCNT values of 100 or above, 50 for GIPRCNT values of 0, and 100 for GIPRCNT values of -100.
row,Structure (SMILES),growth
1,COc1ccc(/C=N/N=C(\C)c2ccc3c(c2)Nc2ccccc2S3)cc1O,32.6% (inactive)
2,C=C1CCC2C3(C)COC(c4c(F)cccc4F)OC3CCC2(C)C1CC(O)C1=CCOC1=O (stereo not given),32.8% (inactive)
3,O=S(=O)(Nc1ncccn1)c1ccc(-n2c(-c3ccccc3)nc(-c3ccccc3)c2-c2ccccc2)cc1,81.8% (inactive)
4,OCCCNc1oc(-c2ccccc2)nc1[P+](c1ccccc1)(c1ccccc1)c1ccccc1,1.71% (active)
5,COc1cccc(/C=N/NC(=O)c2ccc3nc(-c4ccc(Cl)cc4)[nH]c3c2)c1O,-36.8% (active)
6,C=CCn1c(SCC(=O)Nc2ccc(C(=O)/C=C/c3ccccc3)cc2)nnc1-c1c[nH]c2ccccc12,31.4% (inactive)
7,COc1cc2c3c(n(CCCNCCO)c(=O)c2cc1OC)-c1nc2c(cc1C3=O)OCO2,1.88% (active)
8,COc1cc(/C=C/C(=O)c2ccc(NC(=O)CSc3nnc(-c4c[nH]c5ccccc45)n3-c3ccccc3)cc2)cc(OC)c1OC,35.3% (inactive)
9,CCOC(=O)CNC(=O)CN(Cc1ccccc1)C(=O)[C@@]1(C)CCC[C@]2(C)[C@H]3C[C@H]4C(C(C)C)=C[C@]3(CC[C@H]21)[C@@H]1C(=O)OC(=O)[C@@H]14,4.44% (active)
10,COC(=O)c1c(C(=O)OC)c2n(c1C)[C@@H]([C@@H](C)[C@H]1CC[C@H]3[C@@H]4CCC5=CC(=O)CC[C@]5(C)[C@H]4CC[C@]13C)SC2,17.9% (inactive)
11,Cn1c(O)c(N=Nc2nc(-c3cc4ccccc4oc3=O)cs2)c2cc(Br)ccc21,71.7% (inactive)
12,O=C(CSc1nnc(-c2c[nH]c3ccccc23)n1-c1ccccc1)c1ccc(Cl)cc1,92.4% (inactive)
13,O=C(CNc1nc(-c2ccccc2)cs1)Nc1cccc([N+](=O)[O-])c1,2.8% (active)
14,COc1cc(C2CC(c3ccccc3)=Nc3c(N)nc(N)nc3N2)ccc1Oc1nc(Nc2ccc(F)cc2)nc(N(C)C)n1 (stereo not given),2.83% (active)
15,O=c1[nH]c2ccccc2cc1CSc1ccc(Nc2nccc(-c3ccc4ccccc4c3)n2)cc1,80.7% (inactive)
16,O=c1[nH]c2ccc(Cl)cc2cc1CSc1ccc(Nc2nccc(-c3ccc4ccccc4c3)n2)cc1,88% (inactive)
17,COc1ccc(OC)c(/C=N/NC(=O)c2ccc3nc(-c4ccc(Cl)cc4)[nH]c3c2)c1,68.6% (inactive)
18,Nc1nnc(-c2c[nH]c3ccc(F)cc23)c(-c2c[nH]c3ncccc23)n1,20.6% (inactive)
19,CCOP(=O)(OCC)O[C@H]1CCC(=O)[C@@H]2[C@H]1[C@H]1C[C@@H]3[C@@]4(C)CCCC(C)(C(=O)OC)[C@@H]4CC[C@@]23C=C1C(C)C (stereo not given in full),37.5% (inactive)
20,COc1ccc(-c2nc(-c3ccccc3)c(-c3ccccc3)n2-c2ccc(S(=O)(=O)Nc3ncccn3)cc2)cc1OC,68.9% (inactive)

row,Structure (SMILES),growth
1,O=C(CSc1nnc(-c2ccc3nc(-c4ccc(Cl)cc4)[nH]c3c2)o1)Nc1ccc(Br)cc1,3.26% (active)
2,N#Cc1c(NC(=O)c2ccc(C(F)(F)F)cc2C(F)(F)F)sc2c1CCC(=O)C2,-11.3% (active)
3,CCOC(=O)c1sc(N/N=C(\C)c2ccc3c(c2)Nc2ccccc2S3)nc1C,18.8% (inactive)
4,CC1CC(c2ccc(N(C)C)cc2)=NN1c1nc(O)c(C2=c3cc(Br)ccc3=NC2=O)s1 (stereo not given),67.6% (inactive)
5,O=c1c2ccccc2nc(COc2ccccc2)n1/N=C/c1ccc(F)cc1,78.2% (inactive)
6,COc1cc(OC(F)(F)F)ccc1C(=O)Nc1sc2c(c1C#N)CCC(=O)C2,15.1% (inactive)
7,O=C(NO)c1ccc(CNc2nc(-c3ccccc3)c3ccccc3n2)cc1,15.7% (inactive)
8,CC1(c2ccccc2)NC(=O)N(CC(=O)Nc2ccc(C(=O)/C=C/c3ccc(Cl)cc3)cc2)C1=O (stereo not given),-13.3% (active)
9,CCCn1c(=O)c2[nH]c(-c3ccc(OCc4nc5ccccc5[nH]4)cc3)nc2n(CCC)c1=O,39% (inactive)
10,Cc1noc2c(Cc3ccccc3)nn(CC(=O)N/N=C/c3ccc(F)cc3)c(=O)c12,102% (inactive)
11,O=C1Nc2ccc(Cl)cc2/C1=C/c1ccc(OCc2ccccn2)cc1,54.9% (inactive)
12,O=C(CSc1nnc(-c2ccc3nc(-c4ccc(Cl)cc4)[nH]c3c2)o1)Nc1ccc(Cl)cc1,3.21% (active)
13,COc1ccc(OC)c(-c2cc(-c3c[nH]c4ccccc34)nc(N)c2C#N)c1,8.54% (active)
14,O=C1CCC(N2Cc3c(NCc4ccc(-c5ccccc5)cc4)cccc3C2=O)C(=O)N1 (stereo not given),72.5% (inactive)
15,COc1ccc(C(=O)/C=C/c2ccc(Cl)c(C(F)(F)F)c2)cc1S(N)(=O)=O,8.87% (active)
16,C=C1CCC2C3(C)COC(c4c(F)cccc4F)OC3CCC2(C)C1C/C=C1/C(=O)OCC1O (stereo not given),14.8% (inactive)
17,CN1C/C(=C\c2ccc(O)cc2O)c2[o+]c3cc(O)ccc3cc2C1,2.85% (active)
18,O=C(Nc1nc2ccccc2s1)c1ccc(Br)cc1,80.1% (inactive)
19,COc1cc2c3c(n(CCCn4ccnc4)c(=O)c2cc1OC)-c1nc2c(cc1C3=O)OCO2,13.8% (inactive)
20,CCCCSc1nc(Nc2ccc(/C(C)=N/NC(N)=S)cc2)c(C#N)c(-c2ccc(F)cc2)n1,52.4% (inactive)
